# Test results as given in ChEMBL document CHEMBL3988442, “University of Dundee, Small-Polar-MMV Screening Library” (2021).
# Among all 53,000 compounds or so, about 900 (1.7%) showed an effect of 50% or more. This is one part of a sample in which strong results are shown more often than they occur.
# Tested on: Mycobacterium tuberculosis
# Assay: Cornell - Phenotypic assay to identify agents that inhibit growth of Mycobacterium tuberculosis
# Assay type: functional
# Design: scale not given: direction of the effect not stated beside the values
# Conditions: 10 mM as filed; unlikely as a test dose
row,Compound,Percent Effect [%]
1,COc1cccc2ccc(N3CCC(O)(C(=O)O)CC3)nc12,-24.68
2,CC(NC(=O)NCc1ccccc1)(C(=O)O)c1ccco1 (centres undefined),-57.05
3,O=C(NCc1ccco1)[C@H]1C[C@@H]2CCN(c3ncccn3)C[C@H]2O1.O=C(O)C(F)(F)F,33.78
4,CCCOc1cccc(C(=O)N2CCCC(n3cncn3)C2)c1 (centres undefined),2.869
5,CC(=O)N1CCN(C(C)c2ccc(Br)cc2)CC1 (centres undefined),29.59
6,Cc1c(CN2CCC(C(=O)O)(n3cccn3)CC2)oc2ccccc12,-1.551
7,CC(C)OCCC(=O)NS(=O)(=O)N1CCOc2ccccc21,29.29
8,COCC(=O)N1CCN(S(=O)(=O)c2cccs2)[C@H]2CS(=O)(=O)C[C@H]21,5.268
9,Cc1cc(C(N)=O)ccc1NC(=O)c1nc(N2CCCC2)ncc1Cl,105.8
10,O=C(NCC1CC1)Nc1cnc2cc(Cl)ccc2c1O,-6.744
11,Cc1cnn(CC2CCCCN2C(=O)c2ccc3nncn3c2)c1 (centres undefined),-11.21
12,CSCCC1c2nc[nH]c2CCN1Cc1cc(Cl)ccc1O (centres undefined),102.1
13,COc1ccc(-c2cc(C(=O)N3N=C(C)CC3(O)C(F)(F)F)[nH]n2)cc1 (centres undefined),-4.762
14,COC(=O)C1CCN(C(=O)c2nnc3ccc(C)cc3n2)CC1,-19.31
15,Cl.NC(CC1CCCC1)c1ccccc1 (centres undefined),23.09
16,O=C(O)C(F)(F)F.O=C(O)C(F)(F)F.O=C(O)C(F)(F)F.c1cnc(NC[C@H]2OC[C@@H]3CCN(Cc4cccnc4)C[C@@H]32)nc1,43.57
17,O=C(NCCc1cc(N2CCOCC2)nc(N2CCCC2)n1)C1CC1,50.32
18,OC1CN(c2nc3c(C(F)(F)F)cccc3s2)C1,-37.29
19,O=C(O)c1c(Cl)ncn1-c1cccc2ccccc12,19.97
20,COc1cc(CN2CC(=O)N(c3ccc(C)cc3)CC2C)cc(OC)c1 (centres undefined),47.02
21,O=C(Nc1cccnc1)[C@H]1C[C@H]2OCC[C@H]2N(Cc2ccc(F)cc2)C1.O=C(O)C(F)(F)F.O=C(O)C(F)(F)F,11.11
22,COC(=O)Cn1nc(-c2ccccc2F)ccc1=O,-14.4

row,Compound,Percent Effect [%]
1,Cc1cc2c(cc1C)OC1(C=C2)CCN(CC(=O)N2CCOCC2)CC1,44.67
2,CCS(=O)(=O)N1CCc2ccc(NC(=O)Nc3cccc(C#N)c3)cc21,83.89
3,COC(=O)COn1c(OC)nc2ccccc2c1=O,32.68
4,O=C(Nc1ccc(OCc2cccc(F)c2)c(F)c1)C1COCCO1 (centres undefined),18.87
5,Nc1nonc1C(=O)N1Cc2ccccc2OC2(CCOCC2)C1,-22.02
6,COc1cccc(CNCc2ccccc2Cl)c1O,-0.8125
7,COc1ccc(F)cc1CN(CC(N)=O)C(C)C,-0.4736
8,CC1CCCCN1C(=O)COc1nc(Cc2ccc(F)cc2)no1 (centres undefined),-36.23
9,Cc1c(Cl)cccc1S(=O)(=O)N1CCC2(CC1)OCCS2,53.55
10,O=C1CCC(c2nc(C3CCN(C(=O)Cc4cccs4)CC3)no2)N1 (centres undefined),57.39
11,CC(=O)Nc1cccc(OCCNC(=O)N(C)Cc2ccco2)c1,2.051
12,CCC1CCCN(S(=O)(=O)c2cnc3onc(C)c3c2)C1 (centres undefined),54.72
13,Cc1noc(CN(CCO)Cc2cc(Br)ccc2F)n1,29.28
14,CC1(C)CC(=O)c2cnc3nc(N4CCCC4)[nH]c(=O)c3c2C1,23.1
15,CCC(C)(C)n1nnnc1C(c1cccs1)N1CCCCC1 (centres undefined),33.43
16,COc1cccc(-c2noc3c2CN(c2ncnc4c2CCC4)CC3)c1,35.28
17,c1ccc(CNc2ccccc2N2CCCC2)nc1,18.15
18,Cc1nc(-c2ccncc2)ncc1C(C)NC(=O)CN1CCOC1=O (centres undefined),-51.46
19,Cn1ccnc1CN1CCCN(C(=O)c2ccc3ccccc3c2)CC1,4.708
20,O=C(NCc1ccnc(OCC2CC2)c1)C1COc2ccccc2O1 (centres undefined),12.77
21,COCCCNC(=O)Nc1ncc(-c2cccc(OC)c2)n1CCOC,20.98
22,O=C1CC(N2CCN(c3ccc(F)cc3)CC2)C(=O)N1Cc1cccs1 (centres undefined),42.8

row,Compound,Percent Effect [%]
1,CCC(CC)C(=O)N1CCN(Cc2nc3ccccc3c(=O)[nH]2)CC1,5.405
2,Cc1cnn(C2CN(Cc3nc4cc(Cl)ccc4n3C)C2)c1,63.15
3,CN(CCOc1cccc(F)c1)CC(=O)Nc1ccncc1,22.43
4,c1ccc(-c2nnc(CN3C[C@@H]4CC[C@H](C3)N(CC3CCC3)C4)o2)cc1,34.96
5,CC(=O)NCCCC(=O)N1CCC(Sc2cccc(C)c2)CC1,15.76
6,Cc1nc(-c2cccc(N3CCC(N4CCCC4)CC3)c2)cs1,50.87
7,Cc1ccc([C@]2(O)CC[C@H]3CN(Cc4cc(C)c(O)c(C)c4)C[C@H]32)nc1.O=C(O)CC(O)(CC(=O)O)C(=O)O,50.31
8,COc1cc(Oc2ccc(C(F)(F)F)cn2)ccc1CN1CCCC1,21.65
9,CCc1cc(=O)[nH]c2nnc(SCC(=O)OC)n12,-7.031
10,CCc1cc(N(C)Cc2ccnc(C)c2)n2nc(C)c(C)c2n1,-23.54
11,O=C(COc1coc(CN2CCCCC2)cc1=O)c1ccc(Cl)cc1,53.44
12,CS(=O)(=O)c1snnc1C1CCN(Cc2cccc(O)c2)CC1,-3.307
13,CC(C)Nc1nc(N2CCCC2)nc2c1CN(C(C)C)CC2,61.73
14,O=C(C[S+]([O-])Cc1cccc(Cl)c1)NC1CCCC1 (centres undefined),37.46
15,CC(C)c1nc2oc(C(=O)N3CCOCC3)c(N)c2c2c1CCCC2,5.641
16,COc1ccc(Cl)cc1-c1nc(N)nc(N(C)C)n1,31.47
17,Cc1nn(C)c(N2CCCN(C)CC2)c1CNC(=O)CC1CCCC1,23.58
18,Cc1noc(C)c1CCC(=O)N[C@@H]1CC[C@@H](Oc2cccnc2)[C@@H]1O,15.37
19,O=C(O)c1ccnc2c(Br)cccc12,13.48
20,CC(C)NC(=O)[C@H](C)NC(=O)N1CCN(c2ccc(Cl)cc2)CC1,-2.997
